Test results from PubChem BioAssay (EPA / NIEHS).
Activity calls are given as the source filed them. How the source made its calls: active means hit-call score of the fitted dose curve at least 0.9, where 1 is the maximum; inactive means score below 0.9.

The molecules below were run on Interleukin-8 (IL8), CXCL8 (gene 3576) (assay: BSK_LPS_IL8: BioMAP Diversity Plus: LPS Assay for Interleukin-8 (IL8) Biomarker Activity (AID 2283078)). Details: primary human HUVEC with PBMC; actives raise or lower the signal.
Experimental: BSK_LPS is a cell-based, multiplexed-readout assay that uses umbilical vein endothelium and peripheral blood mononuclear cells, a human vascular primary cell co-culture, with measurements taken at 24 hours after chemical dosing in a 96-well plate.BSK_LPS_IL8 is an assay component measured in the BSK_LPS assay. It measures IL-8 antibody related to regulation of gene expression using ELISA technology.Data from the assay component BSK_LPS_IL8 was analyzed into 1 assay endpoint. This assay endpoint, BSK_LPS_IL8, was analyzed with bidirectional fitting relative to DMSO as the negative control and baseline of activity. Using a type of binding reporter, gain or loss-of-signal activity can be used to understand changes in the signaling as they relate to the gene CXCL8. Furthermore, this assay endpoint can be referred to as a primary readout, because this assay has produced multiple assay endpoints where this one serves a signaling function. To generalize the intended target to other relatable targets, this assay endpoint is annotated to the cytokine intended target family, where the subfamily is interleukins.
The levels of cell surface (or secreted, indicated by the prefix "s") biomarker endpoints were measured by ELISA. Overt cytotoxicity to cells in confluent adherent cultures (all systems other than the BT system) was assessed by measuring total protein levels using sulforhodamine B (SRB) staining in parallel cultures at the time of biomarker measurements, indicated as SRB endpoints. For proliferation assays for adherent cell types, individual cell types are cultured at sub-confluence and relative cell numbers quantified by SRB staining at time points optimized for each system (48 h: 3C and CASM3C systems; 72 h: BT and HDF3CGF systems; 96 h: SAg system). SRB was performed by staining cells with 0.1% SRB after fixation with 10% TCA and reading wells at 560 nm.Viability and proliferation of PBMC (T cells) was quantified by Alamar Blue reduction for the SAg and BT systems. For PBMC viability (referred to as PBMC Cytotoxicity within the assay endpoint names), cells were plated (75,000/well in a 96-well plate) and then chemical samples added for 1 h before addition of activators, SEB and TSST-1 (20 ng/mL final concentration each). Cells were incubated for 90 h. Then, Alamar Blue (20 uL/well) (Invitrogen, Cat DAL1100) was added for 6 h, and the plates were read with a fluorescence microplate reader at 546/580 nm (excitation/emission). For PBMC proliferation, cells were plated and activated as above but incubated for only 16 h prior to addition of Alamar Blue. Plates were read after 6 h.

Compound | outcome | AC50
CCCC(=NOCC)C1=C(O)CC(CC(C)SCC)CC1=O (stereo not given) | inactive | –
Nc1c(Cl)c(F)nc(OCC(=O)O)c1Cl | inactive | –
COCC(C)N(C(=O)CCl)c1c(C)csc1C (stereo not given) | inactive | –
CNC(=O)N(C)c1nnc(C(C)(C)C)s1 | inactive | –
COc1ccc(-c2ccccc2)cc1NNC(=O)OC(C)C | inactive | –
Nc1c(Cl)c(Cl)nc(C(=O)O)c1Cl | inactive | –
CCN(CC)c1nc(C)cc(OP(=S)(OC)OC)n1 | inactive | –
CCN(CC)C(=O)C(C)Oc1cccc2ccccc12 (stereo not given) | inactive | –
CC(C)Oc1cccc(NC(=O)c2ccccc2C(F)(F)F)c1 | inactive | –
CC(C)C1(C)N=C(c2ncccc2C(=O)O)NC1=O (stereo not given) | inactive | –
COC(=O)N(C(=O)N1CO[C@@]2(C(=O)OC)Cc3cc(Cl)ccc3C2=N1)c1ccc(OC(F)(F)F)cc1 | – | 5.43 µM (active)
CS(=O)(=O)c1ccc(C(=O)C2C(=O)CCCC2=O)c([N+](=O)[O-])c1 | inactive | –
C=C(C)CN(CC)c1c([N+](=O)[O-])cc(C(F)(F)F)cc1[N+](=O)[O-] | inactive | –
O=P(O)(O)CCCl | inactive | –
CC(C)Nc1nc(Cl)nc(NC(C)C)n1 | inactive | –
C=CCOC(=O)C(C)(C)OC(=O)c1cc(-n2c(=O)cc(C(F)(F)F)n(C)c2=O)ccc1Cl | inactive | –
CCSC(=O)N1CCCCCC1 | inactive | –
CCCN(CC)CC1COC2(CCC(C(C)(C)C)CC2)O1 (stereo not given) | – | 15.7 µM (active)
COCc1cnc(C2=NC(C)(C(C)C)C(=O)N2)c(C(=O)O)c1 (stereo not given) | inactive | –
COP(=S)(OC)Oc1ccc([N+](=O)[O-])c(C)c1 | inactive | –

Compound | outcome | AC50
COC(=O)c1c(C(F)F)nc(C(F)(F)F)c(C2=NCCS2)c1CC(C)C | inactive | –
O=C1C2CC=CCC2C(=O)N1SC(Cl)(Cl)Cl (stereo not given) | – | 25.2 µM (active)
Clc1nc(Cl)nc(Nc2ccccc2Cl)n1 | inactive | –
Clc1cccc(C(Cl)(Cl)Cl)n1 | inactive | –
CC(C)NC(=O)N1CC(=O)N(c2cc(Cl)cc(Cl)c2)C1=O | inactive | –
CCC(C)n1c(=O)[nH]c(C)c(Br)c1=O (stereo not given) | inactive | –
OC(c1ccc(Cl)cc1)(c1ccc(Cl)cc1)C(Cl)(Cl)Cl | – | 30.6 µM (active)
CNC(=O)Oc1cccc2ccccc12 | inactive | –
N#Cc1c[nH]cc1-c1cccc2c1OC(F)(F)O2 | inactive | –
O=C(Nc1ccccc1-c1ccc(Cl)cc1)c1cccnc1Cl | inactive | –
CC(C)N1C(=O)N(c2ccccc2)CSC1=NC(C)(C)C | – | 17.1 µM (active)
CC1(C)CCC(=Cc2ccc(Cl)cc2)C1(O)Cn1cncn1 (stereo not given) | inactive | –
CCOc1nc(F)cc2nc(S(=O)(=O)Nc3c(Cl)cccc3Cl)nn12 | inactive | –
O=c1n(Cl)c(=O)n(Cl)c(=O)n1Cl | inactive | –
Cn1c(-c2ccccc2)cc(-c2ccccc2)[n+]1C | inactive | –
N#Cc1c(Cl)cccc1Cl | inactive | –
COC(=O)NC(=S)Nc1ccccc1NC(=S)NC(=O)OC | inactive | –
Cc1c(COC(=O)[C@@H]2[C@H](/C=C(\Cl)C(F)(F)F)C2(C)C)cccc1-c1ccccc1 | – | 5.39 µM (active)
Cc1nc(N(C)C)nc(OC(=O)N(C)C)c1C | inactive | –
CS(=O)(=O)c1cc(C(F)(F)F)ccc1C(=O)c1cnoc1C1CC1 | inactive | –
